DT40 TDP1 CPT: DT40-hTDP1 cell growth loss with CPT; Potency, µM (series often up to 46.2 µM), hits mostly inhibitors; chicken DT40 Tdp1-/-;hTDP1 cells + 20 nM CPT, ATP luminescence, 48 h; hit rate 12% among 420,000; also: nearly all actives have a fitted effect of over 55% in size
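Chicken DT40 Tdp1-/- cells stably complemented with human TDP1 were seeded at 400 cells/well in medium containing 20 nM camptothecin, exposed to pin-transferred compounds, and grown at 37 °C for at least 48 hr. Viability was read as ATP luminescence.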
HT1080NT lethal: kills 2HG-producing HT-1080-NT fibrosarcoma cells | HT-1080-NT fibrosarcoma viability, CellTiter-Glo ATP luminescence, 48 h | Potency, µM (top dose mostly 46.1 µM), usual class: cytotoxic | hit rate 1.6% among 360,000 | AID 686970;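 also: NT is the 2HG producing partner of a matched IDH1 knockdown line; nearly all actives have a fitted effect of over 55% in size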
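Toxicity toward the 2HG-producing NT line was scored as %Activity, normalised to DMSO and no-cell wells, from CellTiter-Glo luminescence after 48 hours' treatment.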
DT40 TDP1 no CPT: qHTS for Inhibitors of human tyrosyl-DNA phosphodiesterase 1 (TDP1): qHTS in cells in absence of CPT; hit rate 15% among 420,000; DT40 Tdp1-/- hTDP1 cells, no CPT, ATP luminescence, 48 h; Potency, µM (series often up to 46.2 µM), most hits filed as inhibitors; also: nearly all actives have a fitted effect of over 55% in size
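Camptothecin absent (DMSO only). Human TDP1-complemented DT40 knockout cells, 400 cells/well, 37 °C for minimum 48 hr; ATP measured via CellTiter-Glo, 30 min dark incubation, luminescence.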
IL-1B inflam inh: inhibitors of inflammasome signaling (IL-1 beta secretion); THP-1 LPS/ATP IL-1B secretion, AlphaLISA, 16 h; stronger effect = lower value; activity change, % at 57.5 µM; hit rate 4.7% among 360,000; AID 743279; in the data active = activity change below about -50%; inconclusive = mostly about -30% to -49%
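Secreted IL-1B measured by AlphaLISA bead assay after 16 h compound exposure of THP-1 cells; compounds (final up to 57.5 uM) added 1 h before LPS (250 ng/mL) and ATP (1.25 mM) stimulation; lower signal means less secretion.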
HT1080 IDH1KD tx: toxicity to HT-1080 IDH1 knockdown cells (counter line); HT-1080 IDH1 knockdown viability, ATP luminescence, 48 h; Potency, µM (series often up to 46.1 µM), most hits filed as cytotoxic; hit rate 2% among 360,000
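Knockdown cells (IDH1KD HT-1080) received compounds 2 h after plating at 750 cells/well and were kept 48 h at 37 °C in 5% FBS RPMI. A CellTiter-Glo luminescence read gave % activity for curve fitting.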
A number is an active result. Rows were chosen to be rich in hits. Some 19% of all compounds tested hit in one or more screens of this group. Unless noted, calls follow the shape of the dose curve; as a rule, active = well fitted curve in the direction sought with a large enough effect; inconclusive = small, poorly fitted or top-dose-only effect, or another doubt; inactive = no such curve, though single readings can be large; an effect the other way counts as inactive or inconclusive.

Screening Cc1ccc(C(=O)Nc2cccc(-c3nc(CNC(=O)c4cccc(C)c4C)c(C)o3)c2)s1 returned DT40 TDP1 CPT 23µM and DT40 TDP1 no CPT 21µM.
`Cc1cc(C(=O)N=Nc2c(O)n(C(C)C)c3ccccc23)n[nH]1` gave DT40 TDP1 CPT inconclusive, HT1080NT lethal inactive, DT40 TDP1 no CPT 18µM, IL-1B inflam inh inactive and HT1080 IDH1KD tx inactive.
Screening Cn1nnc2cc(C(=O)N3CCN(c4ccccn4)CC3)ccc21 returned DT40 TDP1 CPT inactive, HT1080NT lethal inactive, DT40 TDP1 no CPT inactive, IL-1B inflam inh inactive and HT1080 IDH1KD tx inactive.
`COc1ccc(/C=N/NC(=O)c2ccc(N(C)S(=O)(=O)c3ccccc3)cc2)cc1` gave DT40 TDP1 CPT inconclusive, HT1080NT lethal inactive, DT40 TDP1 no CPT 23µM, IL-1B inflam inh inactive and HT1080 IDH1KD tx inactive.
Screening CC1=NN(C(=O)c2ccc(Cn3nc(C)cc3C)o2)C(O)(C(F)(F)F)C1 (configuration not stated) returned DT40 TDP1 CPT 1.3µM, HT1080NT lethal 7.1µM, DT40 TDP1 no CPT 2.5µM, IL-1B inflam inh inactive and HT1080 IDH1KD tx 6.3µM.
Screening COc1ccc(Cc2c(-c3cccc(Br)c3)nc3c(C)cc(Br)cn23)c(C)c1 returned DT40 TDP1 CPT inconclusive, HT1080NT lethal inactive, DT40 TDP1 no CPT inconclusive, IL-1B inflam inh inactive and HT1080 IDH1KD tx inactive.
For Cc1cc(C)cc(Nc2cc(-c3ccccc3)nc(C)n2)c1 the results were DT40 TDP1 CPT 9.2µM and DT40 TDP1 no CPT 8.2µM.
`CN(CC(=O)NCc1ccco1)C(=O)C1CC(=O)N(c2ccc3c(c2)OCCO3)C1` (configuration not stated) gave DT40 TDP1 CPT inactive, HT1080NT lethal inactive, DT40 TDP1 no CPT inconclusive, IL-1B inflam inh inactive and HT1080 IDH1KD tx inactive.
For COc1ccc(-c2cnc3c(NC(C)=O)cc(-c4cccc(C(=O)NCCN(C)C)c4)cn23)cc1OC the results were DT40 TDP1 CPT inconclusive, HT1080NT lethal inconclusive, DT40 TDP1 no CPT 12µM, IL-1B inflam inh inconclusive and HT1080 IDH1KD tx 33µM.
CCc1nc2sc(C(C)=O)c(N)c2c2c1CCCC2 was read as DT40 TDP1 CPT inconclusive, HT1080NT lethal inactive, DT40 TDP1 no CPT 14.6µM, IL-1B inflam inh inactive and HT1080 IDH1KD tx inactive.
For CCN1CCN(C(c2ccccc2Cl)c2sc3nc(-c4ccco4)nn3c2O)CC1 (configuration not stated) the results were DT40 TDP1 CPT inactive and DT40 TDP1 no CPT inactive.
Screening CC(=O)CCc1oc2ccc(C)cc2c1-c1ccc(C)o1 returned DT40 TDP1 CPT 12µM, HT1080NT lethal inactive, DT40 TDP1 no CPT 15µM, IL-1B inflam inh inactive and HT1080 IDH1KD tx inactive.
Screening O=C(CSc1nc2c([nH]c3ccccc32)c(=O)n1-c1ccccc1)N1CCCCCC1 returned DT40 TDP1 CPT inconclusive and DT40 TDP1 no CPT inactive.
CCOC(=O)c1cc(-c2ccc(N3CCOCC3)cc2)nn1-c1ccccc1 was read as DT40 TDP1 CPT 21µM, HT1080NT lethal inactive, DT40 TDP1 no CPT 12µM, IL-1B inflam inh inactive and HT1080 IDH1KD tx inactive.
CN(C(=O)/C=C/c1ccccc1)C1CCCCC1 was read as DT40 TDP1 CPT inactive, HT1080NT lethal inactive, DT40 TDP1 no CPT inactive, IL-1B inflam inh -51 and HT1080 IDH1KD tx inactive.
`CCC(=O)N1CCc2cc(Br)cc(S(=O)(=O)NCc3ccccc3)c21` gave DT40 TDP1 CPT inactive and DT40 TDP1 no CPT inconclusive.
CCCOc1ccc(-c2c(=O)n(OCC(=O)OCC)c3ccccc3[n+]2[O-])cc1 was read as DT40 TDP1 CPT inactive, HT1080NT lethal inactive, DT40 TDP1 no CPT inactive, IL-1B inflam inh inactive and HT1080 IDH1KD tx inactive.
